PubChem BioAssay (NCI)
This is part of a sample that, as a whole, favours compounds with a hit. Of some 83,000 tested, about 20% had one in any assay.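 Treatment: one concentration, 48 hours, 96-well format. Scoring: percent growth, with anything below 10 considered active.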 Active and inactive are the calls of the source.

Tests used:
Assay in all cases: NCI-60 one-dose screen, 48 h (100 = growth as untreated, 0 = no growth, -100 = all killed)
Details in all cases: 10 µM unless noted
HCT-15 colon = test system: HCT-15 colon
HT29 colon = test system: HT29 colon
SNB-75 CNS = test system: SNB-75 CNS
SNB-19 CNS = test system: SNB-19 CNS
U251 CNS = test system: U251 CNS
PC-3 prostate = test system: PC-3 prostate
SK-MEL-5 melanoma = test system: SK-MEL-5 melanoma
UACC-62 melanoma = test system: UACC-62 melanoma
LOX IMVI melanoma = test system: LOX IMVI melanoma
SK-MEL-28 melanoma = test system: SK-MEL-28 melanoma
SK-MEL-2 melanoma = test system: SK-MEL-2 melanoma
SN12C renal = test system: SN12C renal
UO-31 renal = test system: UO-31 renal
TK-10 renal = test system: TK-10 renal
ACHN renal = test system: ACHN renal
CAKI-1 renal = test system: CAKI-1 renal
A498 renal = test system: A498 renal
CCRF-CEM leukemia = test system: CCRF-CEM leukemia
MOLT-4 leukemia = test system: MOLT-4 leukemia

Measured: growth

O=C(O)Cc1ccc2c(c1)Cc1cccnc1O2
inactive: HCT-15 colon 103% | HT29 colon 99.8% | SNB-75 CNS 87.9% | SNB-19 CNS 107% | U251 CNS 102% | PC-3 prostate 101% | SK-MEL-5 melanoma 99.5% | UACC-62 melanoma 109% | LOX IMVI melanoma 100% | SK-MEL-28 melanoma 109% | SK-MEL-2 melanoma 104% | SN12C renal 100% | UO-31 renal 94% | TK-10 renal 92.5% | ACHN renal 111% | CAKI-1 renal 96.9% | A498 renal 104% | CCRF-CEM leukemia 100% | MOLT-4 leukemia 102%

CCOC(=O)[C@H](CSSc1ncnc2cc[nH]c12)NC(=O)[C@@H](C)c1ccc2cc(OC)ccc2c1
active: UACC-62 melanoma 7.27% | MOLT-4 leukemia 3.42%
inactive: HCT-15 colon 19.6% | HT29 colon 15.7% | SNB-75 CNS 50.1% | SNB-19 CNS 91.8% | U251 CNS 35.6% | PC-3 prostate 36.3% | SK-MEL-5 melanoma 45% | LOX IMVI melanoma 10.3% | SK-MEL-28 melanoma 69.2% | SK-MEL-2 melanoma 23% | SN12C renal 29.8% | UO-31 renal 13.4% | TK-10 renal 13.8% | ACHN renal 24.9% | CAKI-1 renal 16% | A498 renal 49.9% | CCRF-CEM leukemia 12.7%

Clc1nc2ccccc2nc1CI
inactive: HCT-15 colon 74.9% | HT29 colon 117% | SNB-75 CNS 89.2% | SNB-19 CNS 103% | U251 CNS 113% | PC-3 prostate 89.6% | SK-MEL-5 melanoma 83% | UACC-62 melanoma 100% | SK-MEL-28 melanoma 103% | SK-MEL-2 melanoma 64.3% | SN12C renal 54.3% | UO-31 renal 69.2% | TK-10 renal 166% | ACHN renal 92.1% | CAKI-1 renal 97.8% | A498 renal 120% | MOLT-4 leukemia 20.2%
active: LOX IMVI melanoma 8.23% | CCRF-CEM leukemia -4.61%

COc1ccc(C2CC(c3cccs3)=NN2c2ccc(S(=O)(=O)NC(=O)NCc3cccc(OC)c3)cc2)cc1 (centres undefined)
inactive: HCT-15 colon 102% | HT29 colon 120% | SNB-75 CNS 99.9% | SNB-19 CNS 103% | U251 CNS 98.1% | PC-3 prostate 96.3% | SK-MEL-5 melanoma 50% | UACC-62 melanoma 31% | LOX IMVI melanoma 96.8% | SK-MEL-28 melanoma 48.3% | SK-MEL-2 melanoma 57.6% | SN12C renal 112% | UO-31 renal 87.2% | TK-10 renal 96% | ACHN renal 93.2% | CAKI-1 renal 94.7% | A498 renal 102% | CCRF-CEM leukemia 88.1% | MOLT-4 leukemia 94.7%

O=[N+]([O-])c1cc(S(=O)(=O)OCC2CO2)ccc1Cl (centres undefined)
inactive: HCT-15 colon 93.4% | HT29 colon 49.7% | SNB-75 CNS 89.9% | SNB-19 CNS 110% | U251 CNS 98.9% | PC-3 prostate 83.7% | SK-MEL-5 melanoma 102% | UACC-62 melanoma 111% | LOX IMVI melanoma 39.1% | SK-MEL-28 melanoma 90.1% | SK-MEL-2 melanoma 88.4% | SN12C renal 103% | UO-31 renal 89.7% | TK-10 renal 114% | ACHN renal 98.5% | CAKI-1 renal 104% | A498 renal 121% | CCRF-CEM leukemia 76.7% | MOLT-4 leukemia 95.3%

CC(=O)C1CCC(C)=CC1=O (centres undefined)
inactive: HCT-15 colon 99.4% | HT29 colon 103% | SNB-75 CNS 81.5% | SNB-19 CNS 101% | U251 CNS 97.4% | PC-3 prostate 96.3% | SK-MEL-5 melanoma 108% | UACC-62 melanoma 101% | LOX IMVI melanoma 94% | SK-MEL-28 melanoma 103% | SK-MEL-2 melanoma 94.3% | SN12C renal 99% | UO-31 renal 80.3% | TK-10 renal 97.7% | ACHN renal 98.4% | CAKI-1 renal 96.5% | A498 renal 87.6% | CCRF-CEM leukemia 100% | MOLT-4 leukemia 88.3%

CCn1cc(C(=O)O)c(=O)c2cc(F)c(N3CCN(S(=O)(=O)c4c(C)cc(C)cc4C)CC3)cc21
inactive: HCT-15 colon 71.5% | HT29 colon 94.8% | SNB-75 CNS 70.8% | SNB-19 CNS 89.9% | U251 CNS 83.3% | PC-3 prostate 61.4% | SK-MEL-5 melanoma 79.5% | UACC-62 melanoma 75.9% | LOX IMVI melanoma 61.3% | SK-MEL-28 melanoma 91.7% | SK-MEL-2 melanoma 88.7% | SN12C renal 88.5% | UO-31 renal 33.1% | TK-10 renal 97.5% | ACHN renal 75.8% | CAKI-1 renal 89.5% | A498 renal 78.9% | CCRF-CEM leukemia 81.8% | MOLT-4 leukemia 75.9%

CC1=C(C#N)C(C)(C)C(C#N)=C(C)N1
inactive: HCT-15 colon 98.6% | HT29 colon 105% | SNB-75 CNS 79.5% | SNB-19 CNS 95.9% | U251 CNS 94.8% | PC-3 prostate 84.7% | SK-MEL-5 melanoma 101% | UACC-62 melanoma 105% | LOX IMVI melanoma 98.3% | SK-MEL-28 melanoma 110% | SK-MEL-2 melanoma 109% | SN12C renal 99.5% | UO-31 renal 91.1% | TK-10 renal 103% | ACHN renal 101% | CAKI-1 renal 103% | A498 renal 88.6% | CCRF-CEM leukemia 98% | MOLT-4 leukemia 102%

O=C(Nc1cc(C(F)(F)F)cc(C(F)(F)F)c1)Nc1ccc(OCc2nnc(-c3ccc(Cl)cc3)o2)c(F)c1
active: U251 CNS 1.55% | PC-3 prostate 3.89% | SK-MEL-5 melanoma -29.6% | LOX IMVI melanoma 3.82% | SK-MEL-2 melanoma -37.9% | UO-31 renal -2.51% | ACHN renal -6.91% | CAKI-1 renal 4.76% | A498 renal -7.1% | CCRF-CEM leukemia 6.66%
inactive: HCT-15 colon 13.6% | HT29 colon 10.8% | SNB-75 CNS 14.8% | SNB-19 CNS 23% | UACC-62 melanoma 27.7% | SK-MEL-28 melanoma 28.8% | SN12C renal 11.1% | TK-10 renal 21.1% | MOLT-4 leukemia 18%

O=Nc1c(-c2c(O)[nH]c3ccc([N+](=O)[O-])cc23)[nH]c2ccc(O)cc12
active: SNB-75 CNS -28.1% | U251 CNS 0.602% | PC-3 prostate 2.12% | SK-MEL-5 melanoma -40.9% | UACC-62 melanoma -34.4% | LOX IMVI melanoma -32.4% | SK-MEL-28 melanoma -11% | SK-MEL-2 melanoma -55% | UO-31 renal -1.14% | ACHN renal -25.8% | CAKI-1 renal -14.3% | A498 renal -24.5% | CCRF-CEM leukemia 0.486% | MOLT-4 leukemia 2.17%
inactive: HCT-15 colon 10.3% | HT29 colon 69.2% | SNB-19 CNS 17.5% | SN12C renal 23.7% | TK-10 renal 49.9%

O=C(/C=C/c1ccccc1)n1c(-c2ccc(Cl)cc2)nc2ccccc21
inactive: SNB-75 CNS 18.1% | SNB-19 CNS 41.1% | TK-10 renal 18.6% | MOLT-4 leukemia 21.9%
active: HCT-15 colon -24.8% | HT29 colon -40.6% | U251 CNS -0.388% | PC-3 prostate 6.09% | SK-MEL-5 melanoma -70.6% | UACC-62 melanoma -84.7% | LOX IMVI melanoma -82.9% | SK-MEL-28 melanoma -65.4% | SK-MEL-2 melanoma -36% | SN12C renal -48.5% | UO-31 renal -39% | ACHN renal -49.9% | CAKI-1 renal -39.4% | A498 renal -14.6% | CCRF-CEM leukemia -23.9%
